Measurements from PubChem BioAssay (NCATS).
Several values for one entry are separate records, joined by “and”; a condition that tells them apart may be missing. Identical values can stand only once. A number with no mark means an inactive call. Results filed as inconclusive are left out. Where a call stands in place of a potency, no number is given. Activity calls are given as the source filed them. Unless noted, calls follow the shape of the dose curve; as a rule, active = well fitted curve in the direction sought with a large enough effect; inconclusive = small, poorly fitted or top-dose-only effect, or another doubt; inactive = no such curve, though single readings can be large; an effect the other way counts as inactive or inconclusive.

Experiments:
[1] = target: Cytochrome P450 1A2 (Homo sapiens) (UniProt P05177); test: p450-cyp1a2 (AID 410; calls by dose curve; also: potency is read from the fitted curve at half-maximal effect)
Sequence of Cytochrome P450 1A2 (Homo sapiens) (P05177 whole entry, looked up): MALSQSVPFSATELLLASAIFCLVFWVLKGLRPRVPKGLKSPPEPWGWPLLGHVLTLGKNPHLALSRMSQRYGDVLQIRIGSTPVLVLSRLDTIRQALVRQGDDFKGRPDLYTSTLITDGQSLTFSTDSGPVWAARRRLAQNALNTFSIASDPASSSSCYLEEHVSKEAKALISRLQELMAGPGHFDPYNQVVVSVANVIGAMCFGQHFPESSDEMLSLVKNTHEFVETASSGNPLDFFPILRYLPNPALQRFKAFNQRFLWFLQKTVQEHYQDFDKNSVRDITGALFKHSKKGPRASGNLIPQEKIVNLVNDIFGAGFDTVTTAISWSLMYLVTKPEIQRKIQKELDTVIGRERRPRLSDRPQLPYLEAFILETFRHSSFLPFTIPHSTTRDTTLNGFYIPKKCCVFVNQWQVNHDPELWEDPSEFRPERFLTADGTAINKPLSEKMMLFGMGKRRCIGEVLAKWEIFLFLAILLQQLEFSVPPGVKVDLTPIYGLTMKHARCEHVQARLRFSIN
In short: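 Read-out is luminescence from luciferin produced by CYP1A2 demethylation of Luciferin-ME (100uM, at Km). Detection reagent stopped the 60 min NADPH-dependent reaction; signals were normalized to 57 uM furafylline.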

[2] = target: Glucocorticoid receptor (Homo sapiens) (UniProt P04150); test: GR-GFP Redistribution (AID 450;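 active = compounds whose dose series gives a full or clear partial fitted curve of increased nuclear translocation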; also: potency is read from the fitted curve at half-maximal effect); details: U2OS GR-GFP nuclear translocation, laser cytometry, 2 h
Sequence of Glucocorticoid receptor (Homo sapiens) (P04150 whole entry, looked up, the tested form may be a part): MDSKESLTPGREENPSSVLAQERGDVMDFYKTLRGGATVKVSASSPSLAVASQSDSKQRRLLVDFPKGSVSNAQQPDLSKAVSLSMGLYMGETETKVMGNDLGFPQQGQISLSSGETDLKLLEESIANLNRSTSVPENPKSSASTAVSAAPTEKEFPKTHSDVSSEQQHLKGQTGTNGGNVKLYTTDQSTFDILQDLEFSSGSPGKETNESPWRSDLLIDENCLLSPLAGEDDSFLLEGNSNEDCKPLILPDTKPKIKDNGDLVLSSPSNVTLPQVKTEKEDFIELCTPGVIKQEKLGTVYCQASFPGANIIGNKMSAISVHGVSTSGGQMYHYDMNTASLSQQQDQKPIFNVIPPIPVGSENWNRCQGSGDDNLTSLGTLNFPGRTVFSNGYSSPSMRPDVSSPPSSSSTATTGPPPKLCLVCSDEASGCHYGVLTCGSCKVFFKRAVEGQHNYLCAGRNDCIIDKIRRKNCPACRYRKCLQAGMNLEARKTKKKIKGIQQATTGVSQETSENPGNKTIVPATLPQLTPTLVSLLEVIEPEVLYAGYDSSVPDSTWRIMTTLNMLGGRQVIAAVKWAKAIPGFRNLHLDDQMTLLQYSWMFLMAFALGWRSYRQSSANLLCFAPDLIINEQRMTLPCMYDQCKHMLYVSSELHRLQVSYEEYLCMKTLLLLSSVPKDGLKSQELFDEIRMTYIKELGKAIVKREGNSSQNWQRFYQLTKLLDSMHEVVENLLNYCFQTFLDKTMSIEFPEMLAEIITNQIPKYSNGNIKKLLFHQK

[3] = target: Glucocorticoid receptor (Homo sapiens) (UniProt P04150); test: GR-EFC Redistribution (AID 451; calls by dose curve; also: potency is read from the fitted curve at half-maximal effect); details: CHO-K1 GR-EFC translocation, beta-gal luminescence, 2 h
In short: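 CHO-K1 cells stably expressing nuclear-localized β-gal enzyme acceptor and GR fused C-terminally to the enzyme donor fragment; ligand-driven nuclear translocation restores β-gal by complementation. Compounds titrated up to 46 uM final, 2 h at 37 °C; luminescence read.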

[4] = target: Mitogen-activated protein kinase 10 (Mus musculus) (UniProt Q61831); test: JNK3 AlphaScreen Assay (AID 530; active = well fitted curve in either direction with a large enough effect, not every such curve was filed as active;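 also: kinase came from lysate of stimulated human HepG2 cells; signal reports phosphorylation of biotinylated GST-cJun 1-79 at Ser73 with 10 µM ATP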)
In short: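 Biotinylated GST-cJun(1-79) served as substrate for JNK3 in HepG2 lysates stimulated with IL-1beta and TNF-alpha. ATP was 10 uM final, pH 7.6. Ser73 phosphorylation was quantified by AlphaScreen (680 nm excitation).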

[5] = target: 3',5'-cyclic-AMP phosphodiesterase 4B (Homo sapiens) (UniProt Q07343); test: qHTS Assay for Inhibitors of PDE-IV (AID 607; active = well fitted activation curve with a large enough effect in the main read-out, with a control signal flat, not every such curve was filed as active)
Sequence of 3',5'-cyclic-AMP phosphodiesterase 4B (Homo sapiens) (Q07343 whole entry, looked up): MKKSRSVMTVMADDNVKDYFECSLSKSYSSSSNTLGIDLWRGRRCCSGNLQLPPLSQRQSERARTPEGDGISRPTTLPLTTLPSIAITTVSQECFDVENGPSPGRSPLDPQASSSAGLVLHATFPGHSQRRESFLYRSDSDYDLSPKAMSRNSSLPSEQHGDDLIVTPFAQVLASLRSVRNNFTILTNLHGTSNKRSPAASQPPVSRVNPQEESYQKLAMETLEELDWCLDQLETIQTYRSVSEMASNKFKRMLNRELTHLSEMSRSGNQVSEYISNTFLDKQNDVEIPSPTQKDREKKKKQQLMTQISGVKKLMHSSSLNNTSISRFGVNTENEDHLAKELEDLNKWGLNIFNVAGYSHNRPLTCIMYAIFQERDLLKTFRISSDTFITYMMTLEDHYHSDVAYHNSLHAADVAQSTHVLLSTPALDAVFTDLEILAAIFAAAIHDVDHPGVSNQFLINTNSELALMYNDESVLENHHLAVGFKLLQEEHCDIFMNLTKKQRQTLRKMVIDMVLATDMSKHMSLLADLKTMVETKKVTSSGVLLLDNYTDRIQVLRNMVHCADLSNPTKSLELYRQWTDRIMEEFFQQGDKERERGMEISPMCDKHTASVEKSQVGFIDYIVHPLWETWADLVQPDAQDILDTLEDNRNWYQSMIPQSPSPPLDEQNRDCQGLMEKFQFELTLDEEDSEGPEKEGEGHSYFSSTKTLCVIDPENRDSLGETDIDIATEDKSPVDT
In short: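 The readout is membrane depolarisation from a cAMP-sensing CNG channel, detected with a potential dye at ex 535/em 590. Cells were HEK293-derived (endogenous PDE-IV) at 1000 cells/well, titrated up to 22.9 uM final.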

[6] = target: Cytochrome P450 2C9 (Homo sapiens) (UniProt P11712); test: qHTS Assay for Inhibitors and Substrates of Cytochrome P450 2C9 (AID 883); also: potency is read from the fitted curve at half-maximal effect; nearly all actives have a fitted effect of over 60% in size
In short: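 A luminogenic readout tracked human CYP2C9 (10nM) converting deoxyluciferin (100uM, at KM) in 25mM KPO4 during 60 min at 37C with regenerated NADPH. Values normalized to 57uM sulphaphenazole as complete inhibition.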

[7] = target: Ubiquitin carboxyl-terminal hydrolase 1 (Homo sapiens) (UniProt O94782); test: Inhibitors of USP1/UAF1: Pilot qHTS (AID 504865);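 also: rhodamine fluorescence freed from ubiquitin-rhodamine substrate followed over time; top concentration of the series differs between compounds; nearly all actives have a fitted effect of over 35% in size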
Sequence of Ubiquitin carboxyl-terminal hydrolase 1 (Homo sapiens) (O94782 whole entry, looked up): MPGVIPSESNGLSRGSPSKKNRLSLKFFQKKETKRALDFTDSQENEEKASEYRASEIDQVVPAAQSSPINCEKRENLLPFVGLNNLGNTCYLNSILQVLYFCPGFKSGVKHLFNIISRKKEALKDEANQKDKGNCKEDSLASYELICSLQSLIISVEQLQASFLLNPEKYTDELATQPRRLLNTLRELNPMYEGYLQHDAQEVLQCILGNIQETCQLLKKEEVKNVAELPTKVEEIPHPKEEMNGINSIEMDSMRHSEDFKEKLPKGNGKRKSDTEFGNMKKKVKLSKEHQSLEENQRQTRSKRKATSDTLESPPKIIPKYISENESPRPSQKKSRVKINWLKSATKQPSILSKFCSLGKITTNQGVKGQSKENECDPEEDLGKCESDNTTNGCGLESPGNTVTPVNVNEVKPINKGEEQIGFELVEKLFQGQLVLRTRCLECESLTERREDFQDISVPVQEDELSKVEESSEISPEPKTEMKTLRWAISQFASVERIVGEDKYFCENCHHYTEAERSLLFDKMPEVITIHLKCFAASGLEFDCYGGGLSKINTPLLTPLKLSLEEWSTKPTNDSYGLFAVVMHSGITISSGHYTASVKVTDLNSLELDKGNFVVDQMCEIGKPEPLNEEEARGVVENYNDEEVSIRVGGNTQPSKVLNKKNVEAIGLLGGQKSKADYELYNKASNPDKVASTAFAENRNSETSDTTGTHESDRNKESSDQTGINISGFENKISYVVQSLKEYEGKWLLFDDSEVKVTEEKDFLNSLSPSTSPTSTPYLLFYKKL
In short: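 1nM USP1/UAF1 + cpd, 15 min RT; start w/ Ub-Rho 150nM final; kinetic FL 480/540 nm, 6 reads q60 s. Buffer 50mM HEPES pH 7.8, 0.5mM EDTA, 1mM TCEP, 0.01% Tween-20, 0.1 mg/ml BSA.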

[8] = target: DNA dC->dU-editing enzyme APOBEC-3G (Homo sapiens) (UniProt Q9HC16); test: qHTS for inhibitors of Vif-A3G interactions: Validation (AID 588379); also: potency is read from the fitted curve at half-maximal effect
Sequence of DNA dC->dU-editing enzyme APOBEC-3G (Homo sapiens) (Q9HC16 whole entry, looked up): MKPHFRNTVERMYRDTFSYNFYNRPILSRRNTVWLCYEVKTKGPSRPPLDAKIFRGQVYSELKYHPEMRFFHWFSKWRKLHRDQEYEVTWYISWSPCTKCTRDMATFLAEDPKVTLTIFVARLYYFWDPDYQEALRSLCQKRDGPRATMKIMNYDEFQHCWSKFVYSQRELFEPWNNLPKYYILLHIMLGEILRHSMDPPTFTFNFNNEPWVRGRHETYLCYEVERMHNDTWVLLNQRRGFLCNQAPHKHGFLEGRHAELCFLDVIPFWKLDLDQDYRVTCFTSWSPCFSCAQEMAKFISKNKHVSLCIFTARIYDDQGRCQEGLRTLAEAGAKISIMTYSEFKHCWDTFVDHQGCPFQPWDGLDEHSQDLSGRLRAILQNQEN
In short: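 Yellow fluorescence (Ex 488, Em 500-530) of Vif-coexpressing HeLa A3G-eYFP cells, scanned by Acumen cytometer, reports blocked A3G degradation. Cells plated at 700/well overnight at 37 deg C before compound addition, then a further overnight compound incubation at 37 deg C.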

[9] = system: Zika virus NS2B-NS3 protease; test: Primary screen GU AMC qHTS for Zika virus inhibitors (AID 1347154); also: nearly all actives have a fitted effect of over 70% in size
In short: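 Unlinked Zika NS2B hydrophilic domain/NS3 protease domain noncovalent complex (25 nM final) in 10 mM Tris-HCl pH 8.0, 0.01% Tween 20, with AMC peptide substrate. Fluorescence (ex 340, em 450 nm) change over 15 min, room temperature; percent inhibition fitted to 4-parameter Hill equation.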

[10] = Primary qHTS for small molecule stabilizers of the endoplasmic reticulum resident proteome: Secreted ER Calcium Modulated Protein (SERCaMP) assay (AID 1508630)
In short: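 The SH-SY5Y reporter protocol was run at 3 concentrations up to 38.3 uM (primary) or 11 concentrations (follow-up): 16 h compound, 100 nM thapsigargin for 4 h, then extracellular luciferase luminescence.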

[11] = AP1 Signaling Pathway (AID 357; active = well fitted curve in either direction with a large enough effect, not every such curve was filed as active;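 also: ME-180 reporter cells stimulated with EGF at its EC50 level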); details: ME-180 AP-1-bla reporter, EGF-induced, beta-lactamase ratio, 5 h
In short: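 Read-out was the 460nm/530nm emission ratio (excitation 405nm) after CCF4 loading for 2.5 hours at room temperature. Cells carried an AP-1-driven beta-lactamase reporter, were stimulated with EC50 EGF plus compound for 5 hours, and AC50 values came from titrations.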

[12] = Stat Signaling Pathway (AID 446; active = well fitted curve in either direction with a large enough effect, not every such curve was filed as active;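 also: ME-180 cervical cancer cells given 40 pM IL-6 alongside compound; SIE-controlled beta-lactamase reporter measured as 460/530 nm FRET emission ratio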); details: ME-180 (cervical carcinoma) SIE beta-lactamase reporter, IL-6 stimulated, 5 h; at 17.2 µM (top of the series)
In short: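 Emission at 460 and 530 nm (excitation 405 nm) reports SIE-controlled beta-lactamase in ME-180 cells. Cells received compound with 40 pM IL-6 for 5 hrs at 37 C; data scaled between 300 pM IL-6 and 125 nM JAK-inhibitor controls.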

[13] = target: Cytochrome P450 3A4 (Homo sapiens) (UniProt P08684); test: qHTS Assay for Activators of Cytochrome P450 3A4 (AID 885); also: nearly all actives have a fitted effect of over 65% in size
Sequence of Cytochrome P450 3A4 (Homo sapiens) (P08684 whole entry, looked up): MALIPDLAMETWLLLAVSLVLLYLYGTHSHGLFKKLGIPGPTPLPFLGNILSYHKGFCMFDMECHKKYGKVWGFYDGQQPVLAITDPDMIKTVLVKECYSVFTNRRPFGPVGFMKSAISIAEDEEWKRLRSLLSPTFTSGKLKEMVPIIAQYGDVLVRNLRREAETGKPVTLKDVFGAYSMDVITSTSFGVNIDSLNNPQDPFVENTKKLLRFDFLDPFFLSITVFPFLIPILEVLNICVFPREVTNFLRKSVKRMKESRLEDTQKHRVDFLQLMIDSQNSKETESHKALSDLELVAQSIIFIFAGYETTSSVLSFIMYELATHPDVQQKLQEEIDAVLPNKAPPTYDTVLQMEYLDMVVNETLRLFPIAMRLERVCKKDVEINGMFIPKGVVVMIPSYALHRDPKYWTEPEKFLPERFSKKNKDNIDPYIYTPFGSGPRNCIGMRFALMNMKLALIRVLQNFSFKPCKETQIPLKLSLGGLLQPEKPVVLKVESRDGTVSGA
In short: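 Activators are scored by enhanced luminescence from CYP3A4 conversion of luciferin-PPXE (25uM, equal to KM) to luciferin, after 60 min at RT with an NADPH-regenerating system.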

[14] = target: Cytochrome P450 2D6 (Homo sapiens) (UniProt P10635); test: qHTS Assay for Inhibitors and Substrates of Cytochrome P450 2D6 (AID 891); also: nearly all actives have a fitted effect of over 60% in size; also: potency is read from the fitted curve at half-maximal effect;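 as to activity change, negative = inhibition: luciferin methyl ether substrate demethylated by CYP2D6 with NADPH regeneration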
Sequence of Cytochrome P450 2D6 (Homo sapiens) (P10635 whole entry, looked up): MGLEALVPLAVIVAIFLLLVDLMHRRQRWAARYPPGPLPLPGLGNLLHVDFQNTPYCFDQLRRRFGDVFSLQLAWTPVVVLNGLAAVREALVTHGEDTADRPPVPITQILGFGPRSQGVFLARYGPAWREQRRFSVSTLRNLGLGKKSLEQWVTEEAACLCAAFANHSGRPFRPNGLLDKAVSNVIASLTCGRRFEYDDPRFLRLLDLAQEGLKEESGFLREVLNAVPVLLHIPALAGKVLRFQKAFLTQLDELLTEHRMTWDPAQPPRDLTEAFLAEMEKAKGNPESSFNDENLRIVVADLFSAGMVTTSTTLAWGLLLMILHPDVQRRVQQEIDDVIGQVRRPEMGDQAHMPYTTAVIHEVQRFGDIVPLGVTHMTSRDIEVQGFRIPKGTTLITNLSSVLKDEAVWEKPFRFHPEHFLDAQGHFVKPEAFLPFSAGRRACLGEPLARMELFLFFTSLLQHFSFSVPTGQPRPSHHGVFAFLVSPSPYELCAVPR
In short: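 Luminescent read-out of luciferin formed by 5 nM human CYP2D6 demethylating 30 uM Luciferin-ME EGE (Km level) over 60 min at room temperature after NADPH regeneration addition. Data normalized to full inhibition by 1.43 uM quinidine.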

[15] = target: Cytochrome P450 2C19 (Homo sapiens) (UniProt P33261); test: qHTS Assay for Inhibitors and Substrates of Cytochrome P450 2C19 (AID 899); also: nearly all actives have a fitted effect of over 60% in size
Sequence of Cytochrome P450 2C19 (Homo sapiens) (P33261 whole entry, looked up): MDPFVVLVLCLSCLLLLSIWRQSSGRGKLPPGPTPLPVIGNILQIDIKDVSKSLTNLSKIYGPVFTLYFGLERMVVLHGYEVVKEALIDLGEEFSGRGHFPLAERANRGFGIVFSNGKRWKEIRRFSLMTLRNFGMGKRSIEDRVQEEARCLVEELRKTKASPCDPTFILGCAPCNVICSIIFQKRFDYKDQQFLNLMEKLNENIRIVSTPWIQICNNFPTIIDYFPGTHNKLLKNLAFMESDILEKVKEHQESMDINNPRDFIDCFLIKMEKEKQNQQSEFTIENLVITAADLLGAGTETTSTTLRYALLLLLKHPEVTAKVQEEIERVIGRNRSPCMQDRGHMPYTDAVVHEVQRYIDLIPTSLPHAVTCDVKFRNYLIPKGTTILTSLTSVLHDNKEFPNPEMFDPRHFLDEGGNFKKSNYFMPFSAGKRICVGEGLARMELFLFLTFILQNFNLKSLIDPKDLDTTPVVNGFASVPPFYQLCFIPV
In short: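 NADPH-dependent conversion of Luciferin-H EGE (10uM, at KM) by 5nM enzyme in 50mM KPO4, 60 min at 37C following 10 min compound preincubation. Stopped with luciferin detection buffer; luminescence read after 20 min.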

[16] = NFAT Signaling Pathway (AID 444; active = well fitted curve in either direction with a large enough effect, not every such curve was filed as active;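 also: carbachol stimulus at about its EC50 of 1 µM final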); details: Jurkat NFAT-bla M1, carbachol, beta-lactamase ratio, 5 h
In short: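 Jurkat cells carrying an NFAT-driven β-lactamase reporter and co-transfected muscarinic M1 receptor were treated with compound plus carbachol (1 uM final, an EC50 level) for 5 h at 37 °C. CCF4 loading followed for 1 h at RT; 460/530 nm ratio gave %activity.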

[17] = target: Guanine nucleotide-binding protein G(i) subunit alpha-1 (Homo sapiens) (UniProt P63096); test: qHTS Assay for Inhibitors of RGS12 GoLoco Motif Activity (Green Fluorophore) (AID 879);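 also: negative values mean loss of peptide binding seen as reduced polarization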
In short: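 A drop in FITC polarization marked displacement of the FITC-tagged RGS12 GoLoco peptide (10 nM) from Gαi1 (50 nM). Compounds were incubated 10 min at room temperature in Tris pH 7.5 buffer containing 150 mM NaCl, 0.1 mM GDP and 0.05% NP40; unlabeled peptide titration served as control.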

[18] = target: Cytochrome P450 3A4 (Homo sapiens) (UniProt P08684); test: qHTS Assay for Inhibitors and Substrates of Cytochrome P450 3A4 (AID 884); also: potency is read from the fitted curve at half-maximal effect; nearly all actives have a fitted effect of over 50% in size
In short: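 Luminescent readout of luciferin produced by CYP3A4 (20 nM) dealkylation of Luciferin-PPXE, 25 uM (its KM). NADPH-driven reaction ran 60 min at RT after 10 min compound preincubation; data scaled to 57 uM ketoconazole as 100% inhibition.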

[19] = target: alpha-glucosidase (Oryza sativa, rice) (UniProt Q653V4); test: Counterscreen for Glucocerebrosidase Inhibitors: qHTS Assay for Rice alpha-Glucosidase at pH 5.0 (AID 997)
In short: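 Endpoint fluorogenic assay at pH 5.0: compounds (0.7 nM to 77 uM) titrated against 4 nM rice enzyme and 400 uM 4-MU-alpha-glucoside for 20 min at room temperature; NaOH/glycine stop, read ex 365/em 440 nm, Hill-fitted AC50.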

CCCCC#Cc1nc(NC)c2ncn([C@@H]3O[C@@H](CO)[C@H](O)[C@H]3O)c2n1
Potency [1]: 31.6 µM (active)
Potency [2]: > 46 µM
Potency [3]: > 46 µM
Potency [4]: inactive
Potency [5]: inactive
Potency [6]: 0.631 µM (active)
Potency [7]: inactive
Potency [8]: inactive
Potency [9]: inactive
Potency [10]: inactive

c1ccc2cc(C3=NCCN3)ncc2c1
Potency [1]: 0.501 µM (active)
Potency [2]: > 46 µM
Potency [3]: > 46 µM
Potency [4]: inactive
Potency [5]: inactive
Potency [7]: inactive
Potency [8]: inactive
Potency [9]: inactive
Potency [10]: inactive

CCCCC[C@H](O)/C=C/C1=C(CCCCCCC(=O)O)C(=O)CC1
activity change, negative = inhibition ([11]; at 17.2 µM (top of the series)): -2.06%
activity, negative = inhibition [12]: 0.776%
Potency [2]: > 20.6 µM
activity change, negative = inhibition [9]: 14% [at 6.83 µM]
activity change, negative = inhibition [10]: -5.34% [at 3.88 µM]

CC[C@]1(O)C[C@@H]2CN(CCc3c([nH]c4ccccc34)[C@](C(=O)OC)(c3cc4c(cc3OC)N(C=O)[C@H]3[C@@](O)(C(=O)OC)[C@H](C(=O)OC)[C@@]5(CC)C=CCN6CC[C@]43[C@H]65)C2)C1
Potency [1]: inactive
Potency [2]: > 46 µM
Potency [3]: > 46 µM
Potency [13]: inactive
Potency [7]: inactive
Potency [8]: inactive
Potency [9]: inactive
Potency [10]: inactive

COC(=O)/C=C\c1cc(O)ccc1O
Potency [1]: 3.98 µM (active)
Potency [2]: > 46 µM
Potency [3]: > 46 µM
Potency [4]: inactive
Potency [5]: inactive
Potency [7]: inactive
Potency [8]: 18.8 µM (active)
Potency [9]: inactive
Potency [10]: inactive

CC1(C)CC(=O)C([C@H]2C3=C(CC(C)(C)CC3=O)Oc3ccccc32)C(=O)C1
Potency [1]: inactive
Potency [2]: > 46 µM
Potency [3]: > 46 µM
Potency [4]: inactive
Potency [5]: inactive
Potency [13]: inactive
Potency [7]: inactive
Potency [8]: inactive
Potency [9]: inactive
Potency [10]: inactive

O=C(N/N=C\c1ccccc1O)c1ccccc1O
Potency [1]: 0.794 µM (active)
Potency [2]: > 46 µM
Potency [3]: > 46 µM
Potency [5]: inactive
Potency [13]: inactive
Potency [14]: 7.94 µM (active)
Potency [15]: inactive
Potency [7]: inactive
Potency [9]: inactive
Potency [10]: inactive

CCCCCC#CCC#CCC#CCC#CCCCC(=O)O
activity change, negative = inhibition ([11]; at 17.2 µM (top of the series)): -11.4%
activity change, negative = inhibition ([16]; at 17.2 µM (top of the series)): -2.11%
Potency [2]: > 20.6 µM
Potency [9]: inactive
Potency [10]: inactive

CC#CCOC(=O)c1c(C)nc2sc3c(c2c1N)CC[C@@H](O)C3
activity change, negative = inhibition ([11]; at 38 µM (top of the series)): -15.6%
Potency [1]: 398 nM (active) and 25.1 nM (active)
activity change, negative = inhibition ([16]; at 38 µM (top of the series)): -25.8%
Potency [2]: > 46 µM
Potency [3]: > 46 µM
Potency [4]: inactive
Potency [5]: inactive
outcome [17]: inactive
Potency [18]: 3.16 µM (active)
Potency [13]: inactive
Potency [14]: inactive
Potency [15]: inactive
outcome [19]: inactive
Potency [8]: inactive
Potency [9]: inactive
Potency [10]: inactive
